The panel holds about 83,000 compounds, 20% with a hit somewhere; the sample as a whole holds those more often.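 Step 1: grow cells in 96-well plates. Step 2: add test compound at a single concentration. Step 3: incubate 48 h. Step 4: record percent growth.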 Calls of active or inactive are those of the source. How the source made its calls: active means growth percent below 10; inactive means the rest.
Assays:
Experiment in all cases: NCI-60 one-dose screen, 48 h (100 = growth as untreated, 0 = no growth, -100 = all killed)
Details in all cases: 10 µM unless noted
MOLT-4 leukemia = test system: MOLT-4 leukemia
RPMI-8226 leukemia = test system: RPMI-8226 leukemia
OVCAR-8 ovarian = test system: OVCAR-8 ovarian
OVCAR-5 ovarian = test system: OVCAR-5 ovarian
OVCAR-4 ovarian = test system: OVCAR-4 ovarian
SK-OV-3 ovarian = test system: SK-OV-3 ovarian
IGROV1 ovarian = test system: IGROV1 ovarian
OVCAR-3 ovarian = test system: OVCAR-3 ovarian
NCI/ADR-RES ovarian = test system: NCI/ADR-RES ovarian
T-47D breast = test system: T-47D breast
BT-549 breast = test system: BT-549 breast
MDA-MB-435 melanoma = test system: MDA-MB-435 melanoma
SW-620 colon = test system: SW-620 colon
MCF7 breast = test system: MCF7 breast
HCT-116 colon = test system: HCT-116 colon
HCC-2998 colon = test system: HCC-2998 colon
KM12 colon = test system: KM12 colon
HS 578T breast = test system: HS 578T breast

Measured: growth

COc1cc2c(c(OC)c1OC)-c1ccc([O-])c(=O)cc1[C@@H](NC(C)=O)CC2.COc1cc2c(c(OC)c1OC)-c1ccc([O-])c(=O)cc1[C@@H](NC(C)=O)CC2.[Cu+2]
active: IGROV1 ovarian -0.159% | OVCAR-3 ovarian -26.7% | MDA-MB-435 melanoma -18.8% | HCT-116 colon 8.67% | HCC-2998 colon -14.9% | KM12 colon 6.75%
inactive: MOLT-4 leukemia 10.5% | RPMI-8226 leukemia 15.3% | OVCAR-8 ovarian 23.2% | OVCAR-5 ovarian 54.3% | OVCAR-4 ovarian 48.6% | SK-OV-3 ovarian 17.2% | NCI/ADR-RES ovarian 40.4% | T-47D breast 41.1% | BT-549 breast 12.8% | SW-620 colon 19.3% | MCF7 breast 11%

COC(=O)C1CCC(NC(=O)c2csc([C@@H](C[C@H](C(C)C)N(C)C(=O)[C@@H](NC(=O)[C@H]3CCCCN3C)C(C)C)OC(C)=O)n2)CC1 (stereo partly specified)
inactive: MOLT-4 leukemia 18.1% | RPMI-8226 leukemia 25.7% | OVCAR-8 ovarian 19.3% | OVCAR-5 ovarian 53% | OVCAR-4 ovarian 45.3% | SK-OV-3 ovarian 20.8% | IGROV1 ovarian 28.3% | HS 578T breast 42.6% | NCI/ADR-RES ovarian 11.8% | T-47D breast 64.4% | SW-620 colon 28.1% | MCF7 breast 19.4% | HCC-2998 colon 20.2%
active: OVCAR-3 ovarian -37.6% | BT-549 breast -20.7% | MDA-MB-435 melanoma -48.5% | HCT-116 colon 5.04% | KM12 colon 9.7%

CCCCCN(CCCCC)CC(O)c1cc(Cl)ccc1OC (stereo unspecified)
inactive: MOLT-4 leukemia 34.9% | OVCAR-8 ovarian 63.1% | OVCAR-5 ovarian 53.7% | OVCAR-4 ovarian 42.9% | SK-OV-3 ovarian 53.6% | OVCAR-3 ovarian 28.6% | HS 578T breast 50.1% | NCI/ADR-RES ovarian 32.4% | T-47D breast 35% | BT-549 breast 79.8% | MDA-MB-435 melanoma 42.8% | SW-620 colon 25% | MCF7 breast 15.8% | HCC-2998 colon 17.2% | KM12 colon 29.8%
active: RPMI-8226 leukemia 0.775% | IGROV1 ovarian 2.26% | HCT-116 colon 4.09%

CCOC(=O)[C@@H](C)C[C@H](Cc1ccccc1)NC(=O)c1csc([C@@H](C[C@H](C(C)C)N(C)C(=O)[C@H](CCC(C)C)NC(=O)[C@H]2CCCCN2C)OC(C)=O)n1
active: SK-OV-3 ovarian 2.1% | OVCAR-3 ovarian -1.34% | HS 578T breast 5.53% | NCI/ADR-RES ovarian 4.75% | BT-549 breast -24.5% | MDA-MB-435 melanoma -1.75%
inactive: MOLT-4 leukemia 10.3% | RPMI-8226 leukemia 12.6% | OVCAR-8 ovarian 18% | OVCAR-5 ovarian 28.2% | OVCAR-4 ovarian 48.2% | IGROV1 ovarian 26.1% | T-47D breast 64.9% | SW-620 colon 25.4% | KM12 colon 13.9%

CC[C@H](C)[C@H](NC(=O)C12C3C4C1C1C2C3C41NC(C)=O)C(=O)N(C)[C@H](C[C@@H](OC(C)=O)c1nc(C(=O)N[C@@H](Cc2ccccc2)C[C@H](C)C(=O)OC)cs1)C(C)C (stereo partly specified)
active: RPMI-8226 leukemia 2.37% | OVCAR-3 ovarian -33.8% | BT-549 breast 5.96% | MDA-MB-435 melanoma -32.9% | HCT-116 colon 6.15%
inactive: MOLT-4 leukemia 17.7% | OVCAR-8 ovarian 17% | OVCAR-5 ovarian 47.8% | OVCAR-4 ovarian 38.7% | SK-OV-3 ovarian 48.5% | IGROV1 ovarian 31.1% | HS 578T breast 18.6% | NCI/ADR-RES ovarian 89.7% | T-47D breast 70.1% | SW-620 colon 21% | MCF7 breast 15.2% | HCC-2998 colon 24.1% | KM12 colon 14.8%

Oc1c(O)c(Cl)c(Cl)c(Cl)c1Cl
inactive: MOLT-4 leukemia 31.1% | RPMI-8226 leukemia 25.1% | OVCAR-5 ovarian 77.7% | OVCAR-4 ovarian 15.8% | SK-OV-3 ovarian 64% | HS 578T breast 34.8% | NCI/ADR-RES ovarian 11.7% | T-47D breast 15.1% | BT-549 breast 52.5% | MDA-MB-435 melanoma 30.8% | SW-620 colon 28% | MCF7 breast 13.5% | HCT-116 colon 16.4% | HCC-2998 colon 72.8% | KM12 colon 30.4%
active: OVCAR-8 ovarian -4.12% | IGROV1 ovarian -33.3% | OVCAR-3 ovarian -11.7%

COC(=O)[C@@H](C)C[C@H](Cc1ccccc1)NC(=O)c1csc([C@@H](C[C@H](C(C)C)N(C)C(=O)[C@@H](NC(=O)[C@H]2CCCCN2C)C2CC2)OC(C)=O)n1
inactive: MOLT-4 leukemia 15.3% | RPMI-8226 leukemia 34.9% | OVCAR-8 ovarian 22.2% | OVCAR-5 ovarian 73% | OVCAR-4 ovarian 57.4% | SK-OV-3 ovarian 21.9% | IGROV1 ovarian 30.8% | HS 578T breast 35.7% | T-47D breast 73% | SW-620 colon 48.4% | MCF7 breast 16.3% | HCC-2998 colon 15.9%
active: OVCAR-3 ovarian -4.55% | NCI/ADR-RES ovarian 8.28% | BT-549 breast -30.6% | MDA-MB-435 melanoma -12.1% | HCT-116 colon 7.53% | KM12 colon 5.07%

CC(C)=CC1C(C(=O)OCc2cccc(Oc3ccccc3)c2)C1(C)C (stereo unspecified)
inactive: MOLT-4 leukemia 83.3% | RPMI-8226 leukemia 91.7% | OVCAR-8 ovarian 100% | OVCAR-5 ovarian 101% | OVCAR-4 ovarian 97.3% | SK-OV-3 ovarian 102% | IGROV1 ovarian 93.1% | OVCAR-3 ovarian 102% | HS 578T breast 101% | NCI/ADR-RES ovarian 95% | T-47D breast 81.5% | BT-549 breast 100% | MDA-MB-435 melanoma 91.9% | SW-620 colon 94.8% | HCT-116 colon 84.8% | HCC-2998 colon 94.5% | KM12 colon 97.3%

CC(=O)Oc1ccccc1C(=O)NCCC[Se]C#N
active: OVCAR-8 ovarian -13.9% | OVCAR-3 ovarian -5.3% | BT-549 breast -97% | MDA-MB-435 melanoma 3.02% | HCT-116 colon 0.0792%
inactive: MOLT-4 leukemia 10.7% | RPMI-8226 leukemia 91.1% | OVCAR-5 ovarian 83.3% | OVCAR-4 ovarian 57.2% | SK-OV-3 ovarian 32.6% | IGROV1 ovarian 10.8% | HS 578T breast 17.1% | NCI/ADR-RES ovarian 14.4% | T-47D breast 83.3% | SW-620 colon 72.9% | MCF7 breast 14.5% | KM12 colon 29.6%
